# PubChem BioAssay (NCATS)
# Inconclusive results are not listed. A number with no mark means an inactive call. Activity calls are given as the source filed them. Calls come from the whole dose curve; as a rule, active = well fitted inhibition curve with a large enough effect; inconclusive = small, poorly fitted or top-dose-only effect; inactive = flat fitted curve, though single readings scatter.
# What was measured:
# [1] = test system: W2; test: qHTS profiling for inhibitors of Plasmodium falciparum proliferation (AID 504749); note: potency is the fitted concentration of half-maximal effect; conditions: P. falciparum in erythrocytes, SYBR Green DNA, 72 h; series mostly up to 28.7 µM
# Method in brief: (§1)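 Infected RBCs, 0.3% parasitemia/2.5% Hct final; cpd 72 h, 37 C, 5% CO2; lysis buffer with saponin/triton/SYBR Green I, o/n RT dark; FI 485/535; norm. to artemisinin (0.29 uM) and DMSO.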
# [2] = test system: CRL-7250; test: Cytotoxic Profiling of Annotated Libraries Using Quantitative High-Throughput Screening (AID 1296008); conditions: Five cell lines viability, CellTiter-Glo ATP luminescence, 48-72 h; max response: hits give low values; note: potency is the fitted concentration of half-maximal effect; for max response: % is set by controls: 0 for no effect and ±100 for the full control effect
# Method in brief: (§2)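 Cytotoxicity was measured as CellTiter-Glo ATP luminescence, read after 10 min at room temperature. Compound treatment of the cells lasted 48 or 72 hr at 37 degrees Celsius in a qHTS format.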
# [3] = test system: HEK293; test: as above; conditions: Five cell lines viability, CellTiter-Glo ATP luminescence, 48-72 h; max response: hits give low values
# Method in brief: as §2
# [4] = test system: HaCat; test: as above; conditions: Five cell lines viability, CellTiter-Glo ATP luminescence, 48-72 h; max response: hits give low values
# Method in brief: as §2
# [5] = test system: KB-3-1; test: as above; conditions: Five cell lines viability, CellTiter-Glo ATP luminescence, 48-72 h; max response: hits give low values
# Method in brief: as §2
# [6] = test system: NIH3T3; test: as above; conditions: Five cell lines viability, CellTiter-Glo ATP luminescence, 48-72 h; max response: hits give low values
# Method in brief: as §2
# [7] = test system: TAB165; test: qHTS profiling for inhibitors of Plasmodium falciparum proliferation (AID 504749); note: potency is the fitted concentration of half-maximal effect; conditions: P. falciparum in erythrocytes, SYBR Green DNA, 72 h; series mostly up to 28.7 µM
# Method in brief: as §1
# [8] = test system: TAB113; test: as above; conditions: P. falciparum in erythrocytes, SYBR Green DNA, 72 h; series mostly up to 28.7 µM
# Method in brief: as §1
# [9] = test system: HACAT; test: qHTS assay to identify novel small-molecules to repurpose for Merkel cell carcinoma treatment (AID 1296009); conditions: MCC and control cell lines, CellTiter-Glo viability, 72 h; at 44.8 µM (top of the series) unless noted
# Method in brief: (§3)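 72 hr, 37 degree celsius; NPC 8-pt / MIPE 11-pt dose response; compound pinned in DMSO; CellTiter-Glo, 10 min RT, luminescence; normalized to no-cell and DMSO controls.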
# [10] = test system: HEK293T; test: as above; conditions: MCC and control cell lines, CellTiter-Glo viability, 72 h; at 44.8 µM (top of the series) unless noted
# Method in brief: as §3
# Note: nearly all actives have a fitted effect of over 60% in size.
compound,measurement,setting,value
COc1cc(O)c(C(=O)c2ccccc2)cc1S(=O)(=O)O,Potency,[1],7.57 µM (active)
same,max response,[2],1.74%
same,max response,[3],-6.68%
same,max response,[4],-4.69%
same,max response,[5],-4.48%
same,max response,[6],1.08%
O=S(c1cc(Cl)cc(Cl)c1O)c1cc(Cl)cc(Cl)c1O,Potency,[7],0.355 µM (active)
same,outcome,[2],inactive
same,max response,[3],-2.46%
same,max response,[4],-16.1%
same,max response,[5],-2.92%
same,max response,[6],1.36%
CC(C)[N+](C)(C)CC(O)COc1cccc2ccccc12 (stereo not given),Potency,[8],inactive
same,Potency,[1],inactive
same,max response,[2],-19.4%
same,max response,[3],-10.5%
same,max response,[4],-6.06%
same,max response,[5],-4.04%
same,max response,[6],-0.944%
CN1CCN(CCC(=O)N2c3ccccc3Sc3ccc(C(F)(F)F)cc32)CC1,Potency,[8],inactive
same,Potency,[1],4.26 µM (active)
same,Potency,[2],15 µM (active)
same,Potency,[3],23.7 µM (active)
same,outcome,[4],inactive
same,max response,[5],5.81%
same,outcome,[9],inactive
Cl/C(=C\n1cncn1)c1ccc(Cl)cc1Cl,Potency,[8],inactive
same,Potency,[7],inactive
same,Potency,[1],inactive
same,outcome,[2],inactive
same,max response,[3],-2.88%
same,max response,[4],-4.78%
same,max response,[5],25.3%
same,max response,[6],0.11%
N#CCC(=O)NN,Potency,[8],inactive
same,Potency,[7],inactive
same,Potency,[1],inactive
same,outcome,[2],inactive
same,max response,[3],3.14%
same,outcome,[4],inactive
same,max response,[5],-1.35%
same,outcome,[9],inactive
O=C(Nc1ccc([N+](=O)[O-])cc1)Nc1ccc([N+](=O)[O-])cc1,Potency,[8],inactive
same,Potency,[7],inactive
same,Potency,[1],2.39 µM (active)
same,max response,[2],-8.01%
same,Potency,[3],8.41 µM (active)
same,outcome,[4],inactive
same,max response,[5],-1.19%
same,outcome,[9],inactive
Clc1cccc(C(c2ccc3nc[nH]c3c2)n2ccnc2)c1 (stereo not given),Potency,[7],7.94 µM (active)
same,max response,[2],-3.34%
same,max response,[3],1.25%
same,max response,[4],-3.24%
same,max response,[5],11.8%
same,max response,[6],-0.487%
c1ccc(CC2=NCCN2)cc1,Potency,[8],inactive
same,Potency,[7],inactive
same,Potency,[1],inactive
same,max response,[2],1.69%
same,max response,[3],-22.9%
same,max response,[4],-10.1%
same,max response,[6],-5.64%
Cc1ccccc1OCC(O)CO (stereo not given),Potency,[8],inactive
same,Potency,[7],inactive
same,Potency,[1],inactive
same,outcome,[2],inactive
same,max response,[3],-6.66%
same,max response,[4],0.0907%
same,max response,[5],1.58%
same,max response,[6],-27.4%
NS(=O)(=O)Cc1noc2ccccc12,Potency,[8],inactive
same,Potency,[7],inactive
same,Potency,[1],inactive
same,max response,[2],0.547%
same,max response,[3],-4.5%
same,max response,[4],1.67%
same,max response,[6],0.477%
CC(=O)Nc1ccc(OCC(O)CNC(C)C)cc1 (stereo not given),Potency,[8],inactive
same,Potency,[7],inactive
same,Potency,[1],inactive
same,max response,[2],-5.23%
same,max response,[3],4.87%
same,outcome,[4],inactive
same,max response,[6],-0.995%
same,outcome,[9],inactive
CCCCNC(=O)NS(=O)(=O)c1ccc(N)cc1,Potency,[8],inactive
same,Potency,[7],inactive
same,Potency,[1],inactive
same,max response,[2],-16.6%
same,max response,[3],2.1%
same,max response,[4],3.3%
same,max response,[5],10%
same,max response,[6],-1.55%
O=C(O)P(=O)(O)O,Potency,[8],inactive
same,Potency,[7],inactive
same,Potency,[1],inactive
same,outcome,[2],inactive
same,max response,[3],0.892%
same,max response,[4],-5.53%
same,max response,[6],4.83%
Cc1cn([C@H]2C[C@H](F)[C@@H](CO)O2)c(=O)[nH]c1=O,outcome,[2],inactive
same,max response,[3],0.5%
same,outcome,[4],inactive
same,max response,[6],-16.7%
same,outcome,[9],inactive
NCCNc1cccc2ccccc12,Potency,[7],inactive
same,max response,[2],-3.59%
same,max response,[3],-7.17%
same,max response,[4],-24.9%
same,max response,[5],-12.5%
same,max response,[6],0.794%
COP(=O)(OC)OC(c1ccc(Cl)cc1)P(=O)(OC)OC (stereo not given),Potency,[8],inactive
same,Potency,[7],inactive
same,Potency,[1],inactive
same,max response,[2],-8.32%
same,max response,[3],-64.4%
same,max response,[4],-2.94%
same,max response,[5],0.95%
same,max response,[6],-38.8%
CCC(CC)(CC(=O)Nc1cccc(/C=C/c2nc(C3CCC3)cs2)c1)C(=O)O,Potency,[8],inactive
same,Potency,[7],inactive
same,Potency,[1],inactive
same,max response,[2],2.29%
same,max response,[3],-8.39%
same,outcome,[4],inactive
same,max response,[6],2.57%
same,outcome,[9],inactive
CN(C)CCC[C@@]1(c2ccc(F)cc2)OCc2cc(C#N)ccc21,Potency,[8],inactive
same,max response,[2],-3.32%
same,max response,[3],-9.91%
same,max response,[4],-13.9%
same,max response,[6],0.771%
CCCN(CCC)S(=O)(=O)c1ccc(C(=O)O)cc1,Potency,[8],inactive
same,Potency,[7],inactive
same,Potency,[1],inactive
same,max response,[2],-3.77%
same,max response,[3],3.98%
same,Potency,[4],18.8 µM (active)
same,max response,[5],20.4%
CCCCCCCCCCCCSCCOCCO,Potency,[8],inactive
same,Potency,[7],inactive
same,Potency,[1],inactive
same,max response,[2],2.82%
same,max response,[3],-0.323%
same,max response,[4],0.693%
same,max response,[6],-3.9%
CN1CCN(C2=Nc3ccccc3Sc3ccc(Cl)cc32)CC1,Potency,[1],3.79 µM (active)
same,max response,[2],-8.62%
same,max response,[3],-15.3%
same,max response,[4],-2.52%
same,max response,[5],-8.12%
same,max response,[6],-1.36%
CC(=O)NCCCCCC(=O)O,Potency,[8],inactive
same,Potency,[7],inactive
same,Potency,[1],inactive
same,max response,[2],-1.79%
same,max response,[3],1.53%
same,max response,[4],-2.92%
same,max response,[6],-7.1%
CC(C)Cc1ccc(CC(=O)O)cc1,Potency,[8],inactive
same,Potency,[7],inactive
same,Potency,[1],inactive
same,max response,[2],2.76%
same,max response,[3],-6.81%
same,max response,[4],-0.56%
same,max response,[6],2.82%
NCc1ccccc1Sc1ccccc1CO,Potency,[8],inactive
same,Potency,[1],4.78 µM (active)
same,max response,[2],-5.17%
same,max response,[3],-7.72%
same,max response,[4],-3.87%
same,max response,[5],6.51%
same,outcome,[6],inactive
NS(=O)(=O)c1ccc(Cl)c(S(N)(=O)=O)c1,Potency,[8],inactive
same,Potency,[7],inactive
same,Potency,[1],inactive
same,max response,[2],-4.09%
same,outcome,[3],inactive
same,max response,[4],-3.23%
same,max response,[6],-4.55%
same,outcome,[10],inactive
CCCCN1C[C@H](O)[C@@H](O)[C@H](O)[C@H]1CO,max response,[2],-12.1%
same,max response,[3],-7.96%
same,max response,[4],-19.6%
same,max response,[6],-2.42%
CC(=O)O[C@]1(C(C)=O)CC[C@H]2[C@@H]3C=C(Cl)C4=CC(=O)CC[C@]4(C)[C@H]3CC[C@@]21C,Potency,[8],7.08 µM (active)
same,Potency,[1],10.7 µM (active)
same,max response,[2],-6.12%
same,Potency,[3],18.8 µM (active)
same,outcome,[4],inactive
same,outcome,[9],inactive
CCOC(=O)c1c(N)sc2c1CCN(Cc1ccccc1)C2,Potency,[8],11.2 µM (active)
same,Potency,[7],5.01 µM (active)
same,Potency,[1],4.78 µM (active)
same,Potency,[2],18.8 µM (active)
same,Potency,[3],11.9 µM (active)
same,max response,[5],-15.4%
COc1ccc(CN(CCN(C)C)c2ncccn2)cc1,Potency,[8],inactive
same,Potency,[7],inactive
same,Potency,[1],5.36 µM (active)
same,max response,[2],0.19%
same,outcome,[3],inactive
same,max response,[5],-2.44%
same,max response,[6],-1.92%
same,outcome,[10],inactive
CC(=O)N[C@@H](CCC(=O)O)C(=O)O,Potency,[8],inactive
same,Potency,[7],inactive
same,Potency,[1],inactive
same,max response,[2],2.81%
same,max response,[3],-7.38%
same,max response,[5],-11.1%
same,outcome,[6],inactive
CN(C)CCN1C(=O)c2ccccc2N(C)c2ccccc21,Potency,[1],2.13 µM (active)
same,max response,[2],-7.77%
same,max response,[3],-1.88%
same,max response,[5],3.06%
same,max response,[6],-0.0642%
OC[C@H]1O[C@@H](Oc2ccc(O)cc2)[C@H](O)[C@@H](O)[C@@H]1O,max response,[2],-17%
same,max response,[3],-74.1%
same,max response,[5],3.33%
same,max response,[6],-45.3%
OC[C@H]1O[C@@H]2O[C@H]3[C@H](O)[C@@H](O)[C@@H](O[C@H]4[C@H](O)[C@@H](O)[C@@H](O[C@H]5[C@H](O)[C@@H](O)[C@@H](O[C@H]6[C@H](O)[C@@H](O)[C@@H](O[C@H]7[C@H](O)[C@@H](O)[C@@H](O[C@H]8[C@H](O)[C@@H](O)[C@@H](O[C@H]1[C@H](O)[C@H]2O)O[C@@H]8CO)O[C@@H]7CO)O[C@@H]6CO)O[C@@H]5CO)O[C@@H]4CO)O[C@@H]3CO,Potency,[8],inactive
same,Potency,[7],inactive
same,Potency,[1],inactive
same,outcome,[2],inactive
same,outcome,[3],inactive
same,max response,[5],3.96%
same,max response,[6],-2.76%
same,outcome,[10],inactive
N=C(N)N1CCc2ccccc2C1,Potency,[8],inactive
same,Potency,[7],inactive
same,Potency,[1],inactive
same,max response,[2],-4.65%
same,max response,[3],-8.82%
same,max response,[5],4.15%
same,max response,[6],-1.16%
Nc1ccc(S(=O)(=O)NCc2ccccc2)cc1,Potency,[8],inactive
same,Potency,[7],inactive
same,Potency,[1],inactive
same,max response,[2],-13.3%
same,max response,[3],3.66%
same,max response,[5],-2.49%
same,max response,[6],-0.659%
O=C(O)Cc1csc(-c2ccc(Cl)cc2)n1,Potency,[8],inactive
same,Potency,[7],inactive
same,Potency,[1],inactive
same,max response,[2],-17.8%
same,max response,[3],-0.458%
same,max response,[4],-16.3%
same,max response,[6],1.14%
O=C(c1ccc(F)cc1)C1CCN(CCn2c(=S)[nH]c3ccccc3c2=O)CC1,Potency,[8],3.98 µM (active)
same,Potency,[7],5.01 µM (active)
same,Potency,[1],2.39 µM (active)
same,max response,[2],-5.62%
same,max response,[3],-98.9%
same,max response,[5],8.09%
same,max response,[6],-46.6%
COc1cc(NS(=O)(=O)c2ccc(N)cc2)ncn1,Potency,[8],inactive
same,Potency,[7],inactive
same,Potency,[1],inactive
same,outcome,[2],inactive
same,max response,[3],-0.739%
same,max response,[5],-8.34%
same,max response,[6],-12.1%
